IDE exosite inh = insulin-degrading enzyme (human) exo-site inhibition; P14735; purified IDE, FL-6b probe fluorescence polarization; hits give low values; z-score at 20 µM; 17,000 tested, 6.3% active; AID 1259349;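 active = z-score of -3 or lower, meaning strong loss of probe binding signal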;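 also: His-tagged human IDE residues 42-1019 made in E. coli with 30 nM FL-6b probe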
Target sequence (P14735 42-1019 limits assumed): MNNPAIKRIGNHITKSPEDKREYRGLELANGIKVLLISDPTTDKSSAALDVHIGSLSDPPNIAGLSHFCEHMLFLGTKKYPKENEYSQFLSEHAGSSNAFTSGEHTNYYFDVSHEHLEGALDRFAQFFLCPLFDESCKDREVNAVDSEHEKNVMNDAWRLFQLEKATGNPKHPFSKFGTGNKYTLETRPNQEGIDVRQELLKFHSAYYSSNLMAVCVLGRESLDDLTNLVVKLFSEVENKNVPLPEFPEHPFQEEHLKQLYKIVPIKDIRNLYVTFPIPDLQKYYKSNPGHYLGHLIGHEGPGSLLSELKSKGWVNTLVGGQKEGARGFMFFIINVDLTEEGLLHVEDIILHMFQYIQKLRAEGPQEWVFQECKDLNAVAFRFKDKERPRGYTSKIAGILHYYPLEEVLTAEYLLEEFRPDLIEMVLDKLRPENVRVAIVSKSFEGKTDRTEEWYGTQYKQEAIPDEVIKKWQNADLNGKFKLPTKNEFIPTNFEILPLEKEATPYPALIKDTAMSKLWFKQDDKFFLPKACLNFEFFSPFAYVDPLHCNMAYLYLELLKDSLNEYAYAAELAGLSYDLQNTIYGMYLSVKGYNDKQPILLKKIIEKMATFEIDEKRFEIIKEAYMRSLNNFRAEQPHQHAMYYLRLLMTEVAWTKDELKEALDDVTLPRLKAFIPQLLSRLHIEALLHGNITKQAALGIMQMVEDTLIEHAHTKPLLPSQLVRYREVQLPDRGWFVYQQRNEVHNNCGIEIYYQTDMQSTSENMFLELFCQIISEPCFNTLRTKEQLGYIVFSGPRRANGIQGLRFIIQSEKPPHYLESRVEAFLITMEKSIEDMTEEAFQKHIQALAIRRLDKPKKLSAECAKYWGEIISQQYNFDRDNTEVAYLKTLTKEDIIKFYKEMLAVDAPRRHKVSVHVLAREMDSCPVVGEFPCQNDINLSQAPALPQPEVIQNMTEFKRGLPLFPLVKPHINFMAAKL
An asterisk follows results filed as active; ! = a repeat was not active. Many of the other results were omitted from the sample, so hits are more common in it than they were.

SMILES	IDE exosite inh
COc1ccc(C#Cc2ccc([C@H]3[C@@H](CO)N4CCCCN(S(=O)(=O)c5ccccc5)C[C@@H]34)cc2)cc1	2.3
Cc1cccc(-c2ccc([C@@H]3[C@H](CO)N4C(=O)CN(C(=O)c5cccnc5)C[C@@H]34)cc2)c1	-6.3*
Cc1ccccc1-c1ccc([C@H]2[C@@H](CO)N3CCCCN(C(=O)Nc4cccc(F)c4)C[C@@H]23)cc1	-4.4*
COc1cccc(CN2CC3(CN(C)C3)c3c(n(C)c4cc(OC)ccc34)[C@@H]2CO)c1	1.4
OC[C@@H]1[C@H](c2ccc(-c3ccccc3)cc2)[C@@H]2CN(Cc3ccccn3)CCCCN12	-3*
CCCNC(=O)N1CC(=O)N2[C@H](CO)[C@H](c3ccc(-c4ccc(C)cc4)cc3)[C@@H]2C1	-1.4
Cc1ccc(-c2ccc([C@@H]3[C@@H](CO)N4CCCCN(C(=O)c5ccncc5)C[C@H]34)cc2)cc1	2.8
C[C@H]1CC(=O)N[C@@H](c2ccccc2)C/C=C\C[C@H](c2ccccc2)NC1=O	-0.41
COc1cccc(C#Cc2ccc([C@@H]3[C@H](CO)N4C(=O)CN(C(=O)Cc5ccccc5)C[C@@H]34)cc2)c1	-0.78
CO[C@H]1CN(C)C(=O)c2cc(NS(C)(=O)=O)ccc2OC[C@@H](C)N(C(=O)C2CCOCC2)C[C@H]1C	0.47
O=C(c1cccnc1)N1C[C@@H]2N[C@H](C1)C2c1ccc(-c2ccccc2)cc1 (stereo partly specified)	-2.8
CC(C)NC(=O)Nc1ccc2c(c1)C(=O)N([C@@H](C)CO)C[C@@H](C)[C@H](CN(C)C(=O)C1CCCCC1)OCCCC[C@@H](C)O2	0.46
O=S(=O)(c1ccccc1F)N1CCCCN2[C@H](CO)[C@@H](c3ccc(-c4cccnc4)cc3)[C@@H]2C1	-7.7*
CC(=O)N1[C@H](CO)[C@H](c2ccc(-c3cccnc3)cc2)[C@H]1CNC(=O)C1CC1	1
CCC(=O)N1CC2(CCN(C(=O)Nc3c(C)noc3C)CC2)c2c([nH]c3cc(OC)ccc23)[C@H]1CO	0.28
Cc1cccc(-c2ccc([C@H]3[C@@H](CO)N4CCCCN(S(=O)(=O)c5ccccc5F)C[C@@H]34)cc2)c1	-0.051
Cc1ccccc1S(=O)(=O)N1CCCCN2[C@H](CO)[C@@H](c3ccc(-c4cccnc4)cc3)[C@H]2C1	-0.049
O=C(c1cccnc1)N1CC(=O)N2[C@@H](CO)[C@@H](c3ccc(-c4ccc(F)cc4)cc3)[C@@H]2C1	0.84
COc1ccc2c3c([nH]c2c1)[C@@H](CO)N(Cc1ccncc1)CC31CCN(CC2CCOCC2)CC1	0.53
Cc1ccccc1-c1ccc([C@@H]2[C@@H](CO)N3C(=O)CN(C(=O)Nc4cccc(F)c4)C[C@H]23)cc1	-2.1
OC[C@H]1[C@@H](c2ccc(C#Cc3ccccc3F)cc2)[C@@H]2CN(Cc3cncnc3)CCCCN12	-15*
Cc1ccccc1-c1ccc(C2[C@H]3CNC[C@@H]2N3Cc2cccnc2)cc1 (stereo partly specified)	-0.31
O=C(Nc1ccccc1)N1CC(=O)N2[C@H](C1)[C@@H](c1ccc(C#CC3CCCCC3)cc1)[C@@H]2CO	0.91
O=C(NC[C@H]1[C@@H](c2ccccc2)[C@@H](CO)N1Cc1ccccn1)C1CC1	4.8
O=C(Nc1ccccc1F)N1CCCCN2[C@@H](CO)[C@@H](c3ccc(C#Cc4cccnc4)cc3)[C@@H]2C1	-0.043
SMILES	IDE exosite inh
CN(C)C(=O)[C@@H]1[C@@H](CO)[C@@H]2Cn3c(ccc(/C=C/c4ccccc4)c3=O)[C@@H]2N1C(=O)c1cccnc1	-0.64
O=C(NC1CCCC1)N1[C@@H]2CNC[C@H]1C2c1ccc(-c2cccnc2)cc1 (stereo partly specified)	-0.49
COc1ccccc1-c1ccc([C@@H]2[C@@H](CO)N3CCCCN(C(=O)NC4CCCC4)C[C@H]23)cc1	-8.4*
CN1C(=O)c2cc(NC(=O)Cc3cccs3)ccc2OC[C@H]2O[C@@H](CC(=O)NCCCN3CCOCC3)CC[C@H]21	0.06
C/C=C/c1ccc([C@H]2[C@H](CO)N(C(C)=O)[C@H]2CN(C)S(C)(=O)=O)cc1	5.2
COCC(=O)N1CC(=O)N2[C@H](CO)[C@H](c3ccc(-c4ccccc4F)cc3)[C@@H]2C1	-2.3
O=C(c1cccnc1)N1CC2(C1)[C@H](c1ccccc1)[C@@H](CO)N2C(=O)CC1CC1	-0.68
COc1ccccc1-c1ccc([C@@H]2[C@H]3CN(C(=O)c4cccnc4)CCCCN3[C@H]2CO)cc1	-4.7*
Cc1ccccc1-c1ccc([C@@H]2[C@@H](CO)N3CCCCN(C(=O)Nc4ccccc4)C[C@@H]23)cc1	1.2
CCC(=O)N1[C@H](CNC(C)=O)[C@H](c2ccc(-c3ccc(F)cc3)cc2)[C@@H]1CO	0.7
O=C(N[C@@H]1CC[C@H](CC(=O)N2CCOCC2)O[C@H]1CO)c1cccc(F)c1	-0.91
COCC(=O)N1CC(=O)N2[C@@H](CO)[C@@H](c3ccc(C#Cc4cccnc4)cc3)[C@@H]2C1	-0.85
O=C(c1ccc(F)cc1)N1C[C@@H]2N[C@H](C1)C2c1ccc(/C=C/c2ccccc2)cc1 (stereo partly specified)	-4.6*!

Source: PubChem BioAssay (Broad Institute)
